Assay results from PubChem BioAssay (NCATS).
Where “and” joins values, the source holds several entries; their conditions need not be identical. Equal entries are not always repeated. Records with an inconclusive call do not appear. Some compounds were tested as several samples or in several runs, with calls that do not always agree. Calls of active or inactive are those of the source. Calls follow the shape of the dose curve; as a rule, active = well fitted curve in the direction sought with a large enough effect; inconclusive = small, poorly fitted or top-dose-only effect, or another doubt; inactive = no such curve, though single readings can be large; an effect the other way counts as inactive or inconclusive.

Tests used:
[1] = tested on: Tov112D; assay: Primary qHTS to identify gynecologic anti-cancer compounds using libraries of approved drugs and bioactive compounds (AID 1345084); settings: Gynecologic cancer cell panel viability, ATPlite luminescence, 48 h; series mostly up to 57.5 µM; also: nearly all actives have a fitted effect of over 55% in size
In short: (§1)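 Five-concentration response, 48 h; readout is ATP-driven luciferase luminescence.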

[2] = Drug repurposing screens with cells derived from glioblastoma tumor samples (AID 1345199); settings: GBM patient neurospheres viability, ATP luminescence, 48 h; also: nearly all actives have a fitted effect of over 40% in size
In short: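 Primary testing used CD133+ neurospheres from four GBM patients, seven concentrations, 48 h exposure and ATP-based viability; confirmation added three slower-growing patient lines.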

[3] = tested on: Es-2; assay: Primary qHTS to identify gynecologic anti-cancer compounds using libraries of approved drugs and bioactive compounds (AID 1345084); settings: Gynecologic cancer cell panel viability, ATPlite luminescence, 48 h; series mostly up to 57.5 µM; also: nearly all actives have a fitted effect of over 55% in size
In short: as §1

[4] = tested on: Hek293T; assay: as above; settings: Gynecologic cancer cell panel viability, ATPlite luminescence, 48 h, control line for the selectivity index; series mostly up to 57.5 µM
In short: as §1

[5] = tested on: JEG-3; assay: as above; settings: Gynecologic cancer cell panel viability, ATPlite luminescence, 48 h; series mostly up to 57.5 µM
In short: as §1

[6] = tested on: OV90; assay: as above; settings: Gynecologic cancer cell panel viability, ATPlite luminescence, 48 h; series mostly up to 57.5 µM
In short: as §1

[7] = tested on: SKOV3; assay: as above; settings: Gynecologic cancer cell panel viability, ATPlite luminescence, 48 h; series mostly up to 57.5 µM
In short: as §1

[8] = tested on: Tov-21-G; assay: as above; settings: Gynecologic cancer cell panel viability, ATPlite luminescence, 48 h; series mostly up to 57.5 µM
In short: as §1

[9] = tested on: HeLa; assay: as above; settings: Gynecologic cancer cell panel viability, ATPlite luminescence, 48 h; series mostly up to 57.5 µM
In short: as §1

[10] = tested on: PA-1; assay: as above; settings: Gynecologic cancer cell panel viability, ATPlite luminescence, 48 h; series mostly up to 57.5 µM
In short: as §1

[11] = at 45.9 µM (top of the series), tumour line B
[12] = at 45.9 µM (top of the series), tumour line D
[13] = at 46.1 µM (top of the series), tumour line C
[14] = at 21.2 µM (top of the series), tumour line B
[15] = at 21.2 µM (top of the series), tumour line D
[16] = at 46 µM (top of the series), tumour line A
% is scaled to controls: 0 for no effect and ±100 for the full control effect; potency is read from the fitted curve at half-maximal effect.

CCCCCN=C(N)N/N=C/c1c[nH]c2ccc(OC)cc12
active: Potency [1] 35.5 µM
inactive: activity, negative = cell killing [2, 11] -10.3% | activity, negative = cell killing [2, 12] 8.03% | activity, negative = cell killing [2, 13] 9.98%

NC(N)=NCc1cccc(I)c1
inactive: activity, negative = cell killing [2, 11] -24.3% and -14.8%
active: Potency ([2]; tumour line A) 12.6 µM

NC(=O)n1c(O)c(C(=O)c2cccs2)c2cc(Cl)ccc21
inactive: Potency [3] | Potency [4] | Potency [5] | Potency [6] | Potency [7] | Potency [8] | Potency [1] | activity, negative = cell killing [2, 11] -6.38% | activity, negative = cell killing [2, 12] -26.9%
active: Potency ([2]; tumour line A) 22.4 µM | Potency ([2]; tumour line C) 18.4 µM

O=C(N/N=C/c1ccc([N+](=O)[O-])o1)c1ccc(O)cc1
inactive: Potency [9] | Potency [5]
active: Potency [4] 25.1 µM | Potency [6] 22.4 µM | Potency [10] 20 µM | Potency [7] 14.1 µM

CCO[C@@H]1O[C@H](C(COCc2ccccc2)OCc2ccccc2)[C@H](OCc2ccccc2)[C@H]1O (stereo partly drawn)
inactive: Potency [4] | Potency [5] | Potency [6] | Potency [10] | Potency [7] | Potency [8] | Potency [1] | activity, negative = cell killing ([2]; at 20 µM (top of the series), tumour line C) -1.34% | activity, negative = cell killing [2, 14] -8.94% | activity, negative = cell killing [2, 15] -23.7%
active: Potency ([2]; tumour line A) 14.1 µM

CN=C(N)NCCC[C@H](N)C(=O)O
inactive: activity, negative = cell killing [2, 11] -4.01% and -7.28% and -14.2% | activity, negative = cell killing [2, 12] -19.7% and 0.377% and -12.4% | activity, negative = cell killing [2, 16] -28.1% | activity, negative = cell killing [2, 13] 8.15% and -7.9% and -1.89%

Cc1ccc2c(Br)cc(Br)c(O)c2n1
active: Potency [10] 10 µM | Potency [7] 15.8 µM | Potency [8] 17.8 µM
inactive: Potency [9]

CC[C@]12CCCN3CCc4c(n(c5ccccc45)C(=O)C1)[C@@H]32
inactive: Potency [3] | Potency [5] | Potency [6] | activity, negative = cell killing [2, 14] -16.8% | activity, negative = cell killing [2, 15] -29.4%
active: Potency [10] 20 µM | Potency [1] 28.2 µM and 31.6 µM | Potency ([2]; tumour line A) 6.31 µM

CCc1nn(CCCN2CCN(c3cccc(Cl)c3)CC2)c(=O)n1CCOc1ccccc1
inactive: Potency [3] | Potency [4] | Potency [5] | Potency [7] | Potency [8] | Potency [1] | activity, negative = cell killing [2, 11] -29% | activity, negative = cell killing [2, 13] -17.6%
active: Potency ([2]; tumour line A) 7.94 µM and 10 µM | Potency ([2]; tumour line D) 15.8 µM and 11.2 µM

CN1CCc2cccc3c2[C@H]1Cc1ccc(O)c(O)c1-3
inactive: Potency [4] | Potency [6] | Potency [7] | activity, negative = cell killing [2, 13] -0.121%
active: Potency ([2]; tumour line A) 11.2 µM

Cl/C(=C\n1cncn1)c1ccc(Cl)cc1Cl
inactive: Potency [3] | Potency [4] | Potency [5] | Potency [6] | Potency [10] | Potency [7] | Potency [8] | Potency [1] | activity, negative = cell killing [2, 11] -7.02% | activity, negative = cell killing [2, 12] -2.18% | activity, negative = cell killing [2, 13] -23.5%

Oc1c(Cl)cc(Cl)c(Cl)c1Cc1c(O)c(Cl)cc(Cl)c1Cl
inactive: Potency [8]
active: Potency [4] 8.91 µM | Potency [6] 10 µM | Potency [10] 11.2 µM

CN(C)CCOC(c1ccc(Cl)cc1)c1ccccn1 (stereo not drawn)
active: Potency ([2]; tumour line A) 15.8 µM
inactive: Potency [5] | activity, negative = cell killing [2, 11] -15.3% | activity, negative = cell killing [2, 12] -15.7% | activity, negative = cell killing [2, 13] 3.84%

CCOC(=O)[C@H](CCc1ccccc1)N[C@@H](C)C(=O)N1[C@H](C(=O)O)C[C@H]2CCCC[C@@H]21
inactive: activity, negative = cell killing [2, 12] 2.82% | activity, negative = cell killing [2, 16] -15.6% | activity, negative = cell killing [2, 13] 1.22% and -4.13%
